Screening results: PubChem, National Center for Advancing Translational Sciences (NCATS)
NIH3T3 tox: Cytotoxic Profiling in NIH 3T3 Cell Line of Diverse Libraries Using Quantitative High-Throughput Screening; AID 1345082, 2018; NIH 3T3 viability, CellTiter-Glo ATP luminescence, 48-72 h; Potency, µM (titrated, usually from 96.7 µM), for the others: at the highest dose activity change, negative = cytotoxicity, most hits filed as inhibitors; 94,000 compounds, 4.3% hits; also: % is scaled to controls: 0 for no effect and ±100 for the full control effect; nearly all actives have a fitted effect of over 55% in size
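Mouse fibroblast NIH 3T3 cells, 400 per well, received compound via pintool and were incubated for 48 or 72 hr prior to CellTiter-Glo ATP luminescence measurement.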
FLuc inh: Firefly luciferase inhibition profiling of diverse chemical library using quantitative high-throughput screening; Luciferin 4-monooxygenase (Photinus pyralis), P08659; purified P. pyralis luciferase, luminescence, biochemical; Potency, µM (series often up to 115 µM), usual class: inhibitors; 76,000 compounds, 2.5% hits; AID 1347043, 2019; also: % is scaled to controls: 0 for no effect and ±100 for the full control effect; nearly all actives have a fitted effect of over 65% in size
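Purified 10nM P. pyralis luciferase with 10uM D-luciferin and 10uM ATP in 50mM Tris acetate pH 7.5, 10mM Mg acetate, 0.01% Tween-20, 0.05% BSA. qHTS titration; luminescence read by CCD imager.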
HEK293 tox: Cytotoxic Profiling in HEK 293 Cell Line of Diverse Libraries Using Quantitative High-Throughput Screening; HEK 293 viability, ATP luminescence (CellTiter-Glo), 48-72 h; Potency, µM (highest dose often 115 µM), for the others: at the top dose activity change, negative = cytotoxicity, hits mostly inhibitors; 94,000 compounds, 6.6% hits; AID 1345083, 2018; also: % is scaled to controls: 0 for no effect and ±100 for the full control effect; nearly all actives have a fitted effect of over 60% in size
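qHTS cytotoxicity; HEK 293, 250 cells/well; compound pinned; 48 or 72 hr, 37 degree Celsius, 5% CO2, 95% humidity; CellTiter-Glo, 10 min RT; luminescence (ATP).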
hNpr1 antagonist: Natriuretic polypeptide receptor (hNpr1) antagonism - Primary qHTS | Potency, µM (doses to about 46.3 µM), for inactives: at the highest dose activity change, negative = inhibition, actives largely listed as inhibitors | Atrial natriuretic peptide receptor 1 (Homo sapiens), P16066 | 76,000 compounds, 1.6% hits | HEK293 hNpr1 GloSensor cGMP, ANP-stimulated luminescence; calls by dose curve; also: % is scaled to controls: 0 for no effect and ±100 for the full control effect; nearly all actives have a fitted effect of over 60% in size
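Compound pre-incubated 30 min at room temperature on GloSensor-loaded HEK293 cells stably carrying hNpr1 and the pGS-40F cGMP biosensor. Stimulation uses hNppA at 0.1 nM final; luminescence is taken at baseline and 20 min post-agonist.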
NPR1 antag cnf: Natriuretic polypeptide receptor (hNpr1) antagonism - Confirmation. shares compounds with hNpr1 antagonist. HEK293 hNpr1 cGMP GloSensor luminescence, ANP-stimulated. Potency, µM (top dose mostly 57.6 µM), without a hit: at the top dose activity change, negative = inhibition, hits mostly inhibitors. 1,400 compounds, 76% hits. AID 1347044, 2019; calls by dose curve; also: nearly all actives have a fitted effect of over 70% in size
NPR2 antag: Natriuretic polypeptide receptor (hNpr2) antagonism - Subtype selectivity assay; shares compounds with hNpr1 antagonist; HEK293 hNpr2 GloSensor cGMP luminescence, CNP-stimulated; Potency, µM (highest dose often 57.6 µM), for the others: at the top dose activity change, negative = inhibition, usual class: inhibitors; 1,400 compounds, 67% hits; AID 1347046, 2019; calls by dose curve; also: nearly all actives have a fitted effect of over 70% in size
Target sequence (P20594 whole entry, looked up): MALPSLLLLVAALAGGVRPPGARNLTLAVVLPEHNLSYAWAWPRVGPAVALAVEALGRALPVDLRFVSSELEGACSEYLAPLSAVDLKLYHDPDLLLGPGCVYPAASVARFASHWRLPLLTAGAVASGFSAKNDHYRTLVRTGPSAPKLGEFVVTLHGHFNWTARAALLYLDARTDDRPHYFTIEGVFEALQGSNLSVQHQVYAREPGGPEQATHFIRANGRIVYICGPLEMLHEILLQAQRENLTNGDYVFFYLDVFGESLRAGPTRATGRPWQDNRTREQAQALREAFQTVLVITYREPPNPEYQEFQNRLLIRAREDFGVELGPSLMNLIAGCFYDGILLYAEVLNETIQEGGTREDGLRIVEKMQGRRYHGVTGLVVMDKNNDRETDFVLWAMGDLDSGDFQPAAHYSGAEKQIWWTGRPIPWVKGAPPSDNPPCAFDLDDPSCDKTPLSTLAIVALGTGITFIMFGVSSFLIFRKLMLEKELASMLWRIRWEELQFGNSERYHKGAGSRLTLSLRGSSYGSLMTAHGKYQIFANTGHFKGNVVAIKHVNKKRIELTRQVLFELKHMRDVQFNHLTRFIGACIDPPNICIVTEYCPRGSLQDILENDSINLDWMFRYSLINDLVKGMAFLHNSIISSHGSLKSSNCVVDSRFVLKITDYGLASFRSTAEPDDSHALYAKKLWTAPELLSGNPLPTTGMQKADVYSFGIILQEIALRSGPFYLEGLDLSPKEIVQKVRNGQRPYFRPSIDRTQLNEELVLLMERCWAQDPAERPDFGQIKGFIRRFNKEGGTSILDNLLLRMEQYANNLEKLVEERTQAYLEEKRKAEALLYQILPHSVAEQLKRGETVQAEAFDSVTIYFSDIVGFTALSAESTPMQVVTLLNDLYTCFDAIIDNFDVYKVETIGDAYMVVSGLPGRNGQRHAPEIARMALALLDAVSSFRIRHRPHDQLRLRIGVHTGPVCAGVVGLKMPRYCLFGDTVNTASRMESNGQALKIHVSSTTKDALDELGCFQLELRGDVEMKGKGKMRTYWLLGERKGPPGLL
FLuc inh counter: Natriuretic polypeptide receptor (hNpr1) antagonism - Confirmation firefly luciferase (FLuc) inhibition counterscreen; shares compounds with hNpr1 antagonist; purified FLuc enzyme, luminescence, Km substrate; Potency, µM (top dose mostly 57.6 µM), for inactives: top-dose activity change, negative = inhibition, hits mostly inhibitors; 1,400 compounds, 0.7% hits; also: 0% is about no effect
GloSensor cGMP: Natriuretic polypeptide receptor (hNpr1) antagonism - Counterscreen GloSensor control cell line; shares compounds with hNpr1 antagonist; HEK293 GloSensor cGMP, SNP-stimulated, luminescence; Potency, µM (highest dose often 57.6 µM), inactives show top-dose activity change, negative = inhibition, hits mostly inhibitors; 1,400 compounds, 69% hits; AID 1347051, 2019; calls by dose curve; also: % is scaled to controls: 0 for no effect and ±100 for the full control effect; nearly all actives have a fitted effect of over 70% in size
* hit, by the source's call; [ ] = remark or other dose. Compounds with a hit are over-represented: about 11% of the library has one in this group of screens. Unless noted, calls follow the shape of the dose curve; as a rule, active = well fitted curve in the direction sought with a large enough effect; inconclusive = small, poorly fitted or top-dose-only effect, or another doubt; inactive = no such curve, though single readings can be large; an effect the other way counts as inactive or inconclusive. Potency is read from the fitted curve at half-maximal effect.

For O=C(Nc1ccc(F)cc1)c1cc2n(n1)CC(c1ccc3c(c1)OCO3)OC2 (centres undefined) the results were NIH3T3 tox inconclusive, FLuc inh inactive, HEK293 tox inconclusive, hNpr1 antagonist 12.6µM*, NPR1 antag cnf 21.7µM*, NPR2 antag 34.3µM*, FLuc inh counter -15.6% and GloSensor cGMP inconclusive.
For COc1cccc(-c2ccc(C(=O)N3CCC(NC(=O)c4ccc(C)cc4)CC3)cc2)c1 the results were NIH3T3 tox -31.8% and HEK293 tox inconclusive.
For CNC(=O)CN1CCCC(N2CCN(c3ccccc3F)CC2)C1 (centres undefined) the results were NIH3T3 tox -20.1%, FLuc inh inactive, HEK293 tox -9.7% and hNpr1 antagonist 3.0%.
For O=C(COc1ccccc1)N1CCC2(CC1)CN(Cc1ccccc1)CC2CO (centres undefined) the results were NIH3T3 tox inconclusive, FLuc inh inactive, HEK293 tox inconclusive and hNpr1 antagonist -23.8%.
`CCCS(=O)(=O)N1CCC([C@H]2[C@@H](OC)C(=O)N2C(C)C)CC1` gave NIH3T3 tox -0.1% and HEK293 tox 0.2%.
`COc1ccc(-c2noc([C@@H]3C[C@H](NS(=O)(=O)c4ccc5ccccc5c4)CN3C)n2)cc1` gave NIH3T3 tox inconclusive, FLuc inh inactive, HEK293 tox inconclusive, hNpr1 antagonist 20µM*, NPR1 antag cnf 24.3µM*, NPR2 antag 24.3µM*, FLuc inh counter inconclusive and GloSensor cGMP 19.3µM*.
Screening COC(=O)c1ccc(COC(=O)C2=CN(C)S(=O)(=O)N=C2C)o1 returned NIH3T3 tox -30.4%, FLuc inh inactive, HEK293 tox -29.9%, hNpr1 antagonist inconclusive, NPR1 antag cnf 24.3µM*, NPR2 antag inconclusive, FLuc inh counter 2.8% and GloSensor cGMP 19.3µM*.
O=C(NCC1CC1)c1nc2c(o1)CCN(Cc1ccc(F)cc1F)CC2 was read as NIH3T3 tox inconclusive, FLuc inh inactive, HEK293 tox inconclusive, hNpr1 antagonist 25.1µM*, NPR1 antag cnf 22.2µM*, NPR2 antag 22.2µM*, FLuc inh counter -0.6%[86.2 µM] and GloSensor cGMP 19.8µM*.
`O=C(c1ccc(Cl)cc1)N1CCC(n2cc(-c3nc(-c4ccccc4)no3)nn2)CC1` gave NIH3T3 tox inconclusive, FLuc inh inactive, HEK293 tox inconclusive, hNpr1 antagonist 15.8µM*, NPR1 antag cnf 21.7µM*, NPR2 antag 21.7µM*, FLuc inh counter -18.8% and GloSensor cGMP 21.7µM*.
`COc1cccc(-c2noc(CC3CCN(C(=O)c4ccc(C)cc4C)CC3)n2)c1` gave NIH3T3 tox inconclusive, FLuc inh inactive, HEK293 tox 35.5µM*, hNpr1 antagonist 11.2µM*, NPR1 antag cnf 10.9µM*, NPR2 antag 10.9µM*, FLuc inh counter 0.2% and GloSensor cGMP 9.68µM*.
For NS(=O)(=O)c1ccc(CCNC(=O)c2cc3n(n2)CC(c2ccc(Cl)cc2)OC3)cc1 (centres undefined) the results were NIH3T3 tox inconclusive, FLuc inh inactive, HEK293 tox 44.7µM*, hNpr1 antagonist 14.1µM*, NPR1 antag cnf 24.3µM*, NPR2 antag inconclusive, FLuc inh counter 0.7% and GloSensor cGMP 24.3µM*.
For COc1ccc(CN2CCC3(C2)C(=O)N(C)c2ccccc23)cc1 (centres undefined) the results were NIH3T3 tox inconclusive, FLuc inh inactive, HEK293 tox inconclusive and hNpr1 antagonist 9.8%[70.6 µM].
CNC(=O)c1cccc(-c2cnc3[nH]cc(CC(=O)Nc4ccccc4C)c3c2)c1 was read as NIH3T3 tox inconclusive, FLuc inh inconclusive, HEK293 tox inconclusive and hNpr1 antagonist -0.3%[70.6 µM].
For CC(C)c1noc(-c2cn(C3CCN(C(=O)c4cccc(Cl)c4)C3)nn2)n1 (centres undefined) the results were NIH3T3 tox inconclusive, FLuc inh inactive, HEK293 tox inconclusive, hNpr1 antagonist inconclusive, NPR1 antag cnf 24.3µM*, NPR2 antag 27.3µM*, FLuc inh counter 7.2% and GloSensor cGMP 21.7µM*.
`Cc1cc2cc(-c3c(C)noc3C)nc(NC3CC3)c2o1` gave NIH3T3 tox inconclusive, FLuc inh inactive, HEK293 tox inconclusive and hNpr1 antagonist 2.2%[70.6 µM].
Screening O=C(c1cc(F)ccc1Cl)N1CCC(Cc2nc(-c3ccccc3)no2)CC1 returned NIH3T3 tox inconclusive, FLuc inh inactive, HEK293 tox 50.1µM*, hNpr1 antagonist 11.2µM*, NPR1 antag cnf 13.7µM*, NPR2 antag 15.3µM*, FLuc inh counter -12.5% and GloSensor cGMP 12.2µM*.
For CCOc1ccc(CC(=O)N2CCC(Cc3nc(-c4ccccc4)no3)CC2)cc1 the results were NIH3T3 tox inconclusive, FLuc inh inactive, HEK293 tox 22.4µM*, hNpr1 antagonist 15.8µM*, NPR1 antag cnf 13.7µM*, NPR2 antag 17.2µM*, FLuc inh counter 9.1% and GloSensor cGMP 12.2µM*.
Screening O=C(COc1ccccc1)N1CCN(C(=O)c2nnn3c2COC(c2ccc(Cl)cc2)C3)CC1 (centres undefined) returned NIH3T3 tox inconclusive, FLuc inh inactive, HEK293 tox 25.1µM*, hNpr1 antagonist 11.2µM*, NPR1 antag cnf 21.7µM*, NPR2 antag 21.7µM*, FLuc inh counter -0.7% and GloSensor cGMP 19.3µM*.
`COc1ccccc1OCCNC(=O)C1CCc2ncc(-c3ccc(F)cc3)n2C1` (centres undefined) gave NIH3T3 tox -21.8%, FLuc inh inactive, HEK293 tox inconclusive, hNpr1 antagonist inconclusive, NPR1 antag cnf 19.3µM*, NPR2 antag 19.3µM*, FLuc inh counter -0.2% and GloSensor cGMP -16.4%.
